Screening results as filed in PubChem BioAssay.
The full list was thinned out, with hits kept by preference.
CBX7 AlphaScr – CBX7 chromodomain binding inhibitors, primary screen, biochemical, AlphaScreen; Chromobox protein homolog 7 (Homo sapiens), O95931; normalised signal (fraction of DMSO) (concentration not given with the values); 1.1% of 66,000 active; AlphaScreen His6-CBX7 / biotin-H3K27me3 peptide binding; active compounds read low; AID 1224903, 2016; in the data active means normalised signal below about 0.5
Target sequence (O95931 whole entry, looked up): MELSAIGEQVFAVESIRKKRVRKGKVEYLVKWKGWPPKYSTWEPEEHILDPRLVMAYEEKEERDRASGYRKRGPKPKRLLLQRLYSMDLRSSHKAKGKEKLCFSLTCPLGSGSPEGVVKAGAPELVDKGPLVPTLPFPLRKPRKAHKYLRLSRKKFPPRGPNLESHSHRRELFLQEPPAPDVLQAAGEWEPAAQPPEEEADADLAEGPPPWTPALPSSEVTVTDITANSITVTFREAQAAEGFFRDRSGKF
Starred values were filed as active, the others as inactive.

SMILES | CBX7 AlphaScr
CCCCC(NC(=O)CSc1nnc(-c2ccccc2)n1-c1ccccc1)C(=O)O (configuration not stated) | 1.06
CS(=O)(=O)Nc1ccc(Cl)c2cccnc12 | 0.00263*
COc1ccc(OC)c(CNC(=O)CCc2cn(C)c3ccccc23)c1 | 0.947
Cc1ccc(S(=O)(=O)N2CCN(c3nc(NC4CCCC4)c4ccccc4n3)CC2)cc1 | 0.844
COc1cc(OC)c(NC2c3ccccc3C(=O)N2Cc2ccccc2)cc1Cl (configuration not stated) | 0.703
CCn1cnc2cc(NCc3ccc(C)cc3)ccc21 | 0.524
Cc1cc(C)nc(NS(=O)(=O)c2ccc(NC(=O)C(C)(C)C)cc2)n1 | 1.08
O=C(c1ccc(C#Cc2ccccc2)o1)N1CCN(c2ccccn2)CC1 | 0.448*
Cc1ccccc1OCc1nc(C#N)c(N2CCCCC2)o1 | 0.709
Cc1ccccc1Cn1cc(NC(=O)c2onc(C)c2Cl)cn1 | 1.05
O=C(c1ccc2c(c1)N(Cc1ccccc1)CCS2)N1CCc2ccccc21 | 0.813
O=C(NCc1ccccn1)C1CC(=O)N(CCc2ccccc2)C1 (configuration not stated) | 0.848
Cc1ccc(-c2nnc(SCC(=O)N3CCCCC3)o2)cc1 | 0.941
COc1ccc(NC(=O)c2cnn(-c3ccc(F)cc3)c2C2CCN(C(=O)OC(C)(C)C)CC2)cc1 | 0.944
Fc1cccc(-c2nnc3ccc4ccccc4n23)c1 | 0.901
Cc1ccnc(Nc2nc(-c3ccc(C(C)C)cc3)cs2)c1 | 0.866
Cn1c(=O)c(=O)n(C)c2cc(S(=O)(=O)N3CCCC3C(=O)Nc3cccc(F)c3)ccc21 (configuration not stated) | 1.13
CN(C)C(=O)c1ccc(-c2nnc(NCc3ccccc3)c3ccccc23)cc1 | 1
COc1ccc(CN2C(=O)c3cccnc3C2Nc2ccc(Br)cc2F)cc1 (configuration not stated) | 0.192*
Oc1c(C(Nc2ccccc2)c2ccccc2)ccc2cccnc12 (configuration not stated) | 0.237*
Cc1ccc(S(=O)(=O)N(C)c2cccc3cccnc23)cc1 | 1.11
CCN(CC)CCNC(=O)CS(=O)(=O)Cc1nc(-c2cccc(OC)c2)oc1C | 1.02
CCOC(=O)c1cnc2ccccc2c1Nc1ccc(C)cc1 | 0.994
CCCNC(=O)Cn1cnc2sc(C(=O)NCc3cccnc3)c(C)c2c1=O | 1.03
COc1cc(-c2nc(-c3ccc(C)c(C)c3)c(-c3ccc(C)c(C)c3)[nH]2)cc(OC)c1O | 0.494*
SMILES | CBX7 AlphaScr
Cc1ccn2c(Nc3ccccc3C)c(-c3ccccn3)nc2c1 | 0.00841*
Cc1ccc2oc(-c3cccc(NC(=O)c4ccc(Cl)cc4)c3C)nc2c1 | 1.18
CCOc1ccccc1NC(=O)c1c(NCc2cccc(OC)c2OC)sc2c1CCC2 | 0.997
Cc1[nH]c2ccc(-c3nnc(SCCc4ccccc4)n3-c3ccccc3)cc2c1C | 0.783
CCOCCCN1CC(C(=O)NCCc2ccc(Cl)cc2)CC1=O (configuration not stated) | 0.919
CC(C)CN(CC(C)C)S(=O)(=O)c1ccc(C(=O)Nc2nnc(C3CC3)o2)cc1 | 0.00617*
Cc1ccc(Cl)cc1NC(=O)C1(S(=O)(=O)c2ccc(Cl)cc2)CC1 | 1.1
CCOc1cc2c(cc1OCC)C1C(C(=O)Nc3cc(C)ccn3)c3ccccc3C(=O)N1CC2 (configuration not stated) | 0.192*
Cc1cccc2nc(-c3ccccn3)c(Nc3ccc(C(C)C)cc3)n12 | 0.106*
c1ccc2c(c1)[nH]c1c(N3CCOCC3)ncnc12 | 1.06
Cc1cc(NC(=O)CNC2CCCCC2)c2ccccc2n1 | 1.02
CCOC(=O)c1cnc2ccc(OCC)cc2c1Nc1ccc(C)c(C)c1 | 1.21
COc1ccc(C(NC(=O)CCc2ccccc2)c2ccc3cccnc3c2O)cc1 (configuration not stated) | 0.082*
COc1ccc(-c2csc(NC(=O)c3ccc(Oc4ccccc4)cc3)n2)c(OC)c1 | 0.832
CCOc1ccc(CNC(=O)CCCc2cn(C)c3ccccc23)cc1OC | 0.866
CN1C(=O)CSc2ccc(C(=O)O)cc21 | 1.17
CCOC(=O)c1cnc2c(ccc3ccccc32)c1NCCN1CCOCC1 | 1.21
O=C(CSc1nccn1-c1ccccc1)Nc1cccc(C(F)(F)F)c1 | 0.62
CC(C)n1cnc2cc(NCc3nc4ccccc4n3C)ccc21 | 0.867
CCOc1ccccc1NC(=O)C1CCN(S(=O)(=O)c2cccs2)CC1 | 0.963
CCN1CCCC1CNC(=O)c1cc(Nc2ccc(C)c(C)c2)nc2ccccc12 (configuration not stated) | 1.07
c1ccc(-c2nnc3sc(-c4ccccn4)nn23)cc1 | 0.799
CCCCn1cnc2cc(NCc3cccc(OC)c3OC)ccc21 | 0.539
c1cnc2c(SCC3CCOCO3)cccc2c1 (configuration not stated) | 1.08
Cc1ccc(-c2nc(-c3ccc(F)cc3)[nH]c2-c2ccccc2)cc1C | 0.958
SMILES | CBX7 AlphaScr
CCOC(=O)c1ccc2c(c1)N(Cc1ccccc1)C(=O)c1ccccc1S2 | 1.03
COc1ccc(CNC(=O)CCc2cn(C)c3ccccc23)c(OC)c1 | 1.01
COc1ccc(NC(=O)COc2ccc(N3CC(C(N)=O)CC3=O)cc2)cc1 (configuration not stated) | 1.09
CCOC(=O)c1[nH]cnc1C(=O)Nc1ccccc1 | 1.04
O=C1CC(N2CCN(Cc3ccc4c(c3)OCO4)CC2)C(=O)N1c1ccc(Cl)cc1 (configuration not stated) | 0.984
CCCCNC(=O)CN1C(=O)COc2ccc(S(=O)(=O)N3CCCC3)cc21 | 1.16
Cc1ccc(C(NC(=O)CC(C)C)c2ccc3cccnc3c2O)cc1 (configuration not stated) | 0.628
COc1ccc(-n2c(C)nc3cc(C(=O)NCc4cccnc4)ccc32)cc1 | 0.966
COCCN1Cc2cccc(C(=O)Nc3ccc(C)c(F)c3)c2C1=O | 1.09
CC(C)(C)n1cnc2cc(NCc3ccncc3)ccc21 | 0.959
CCOc1ccc(CNc2ccc3c(c2)ncn3C)cc1 | 0.685
CCCNC(=O)c1ccc2c(c1)N(Cc1cccc(Cl)c1)C(=O)CS2 | 1.01
COc1cccc(-c2nc(CS(=O)(=O)CC(=O)NCCC(C)C)c(C)o2)c1 | 1.01
COc1ccccc1-c1nnc(NC(=O)c2ccc(S(=O)(=O)N3CCC(C)CC3)cc2)o1 | 0.852
CNc1oc(-c2ccc(C)cc2)nc1S(=O)(=O)c1ccc(Cl)cc1 | 1.09
O=C(NCCN1CCOCC1)c1cc(-c2cccc(O)c2)on1 | 1.05
COc1ccc(OCc2nc(C#N)c(N3CCN(c4ccccc4)CC3)o2)cc1 | 0.646
Cc1nnc(NC(=O)c2ccc(S(=O)(=O)N(C)C)cc2)o1 | 0.0121*
COc1ccc(Br)cc1C(=O)Nc1cccc(-c2nc3ccccc3o2)c1 | 1.19
COc1ccc(CNC(=O)C(=O)NCC(C)C)cc1 | 1.03
CC(C)(C)c1ccc(-c2nnc3sc(-c4ccccn4)nn23)cc1 | 0.105*
